Assay results taken from PubChem BioAssay AID588742 (Southern Research Specialized Biocontainment Screening …, 2011).
Hit rate of the full screen: of about 1,800 compounds, about 410 (23%) were called active. A selection follows. Measured potencies and affinities stand elsewhere. A number with no mark means an inactive call. How the calls were made is not given here.

Assay: viability of Vero cells under compound – cytotoxicity control for flavivirus capping enzyme inhibitors (AID 588742)
Conditions: cytotoxicity counter-screen; series mostly up to 40 µM; viability: at the top concentration
With COc1ccc(-c2csc(/C(C#N)=C(\O)CSc3nccn3C)n2)cc1OC the “viability” value was 102%.
For CCOc1ccc(C(c2c(O)nc(SC)n(C)c2=O)c2c(O)nc(SC)n(C)c2=O)cc1, the “viability” value was 100%.
With COC(=O)C1=C(C(=O)OC)C(c2cc(Br)ccc2O)c2sc(=O)[nH]c2S1 (configuration not stated) the “viability” value was 110%.
For Cc1ccc(-c2c(C(=O)N/N=C/c3ccncc3)nnn2-c2nonc2N)cc1, the “viability” value was 89.8%.
With COc1ccc(Cc2c(O)nc(SC)n(C(C)=O)c2=O)cc1 the “viability” value was 104%.
For O=C(O)CN1C(=O)/C(=C\c2cccc(OCc3ccccc3)c2)SC1=S, the “viability” value was 93.8%.
With O=C(CC(c1ccccc1)c1ccccc1O)N1CCCC1 (configuration not stated) the “viability” value was 98.5%.
For O=C(O)c1ccc2c(c1Nc1ccccc1)C(=O)c1ccccc1C2=O, the “viability” value was 85.9%.
In the case of Cc1sc(C(C2C(=O)CC(C)(C)CC2=O)C2C(=O)CC(C)(C)CC2=O)cc1[N+](=O)[O-], the “viability” value is reported as 100%.
For O=C(O)c1cccc(NS(=O)(=O)c2ccc(-c3ccc(S(=O)(=O)Nc4cccc(C(=O)O)c4)cc3)cc2)c1, the “viability” value was 98%.
In the case of CCc1ccc(S(=O)(=O)ON2C(=O)c3ccccc3C2=O)cc1, the “viability” value is reported as 98.7%.
In the case of O=C(c1ccccc1NS(=O)(=O)c1ccc([N+](=O)[O-])cc1[N+](=O)[O-])N1O[C@@H]2C=C[C@H]1C2, the “viability” value is reported as 87.8%.
In the case of CCOc1ccc2c(c1)n([O-])c1c([n+]2=O)CCCC1, the “viability” value is reported as 102%.
With COc1cc(C(=O)NC(C(=O)Nc2cccc(C(C)=O)c2)C(C)C)cc(OC)c1OC (configuration not stated) the “viability” value was 90.7%.
With Cc1nn(CCc2nc(-c3ccco3)cs2)c2[nH]c(=O)cc(C(F)(F)F)c12 the “viability” value was 89.7%.
For C/C(=N\Nc1cccc(C(=O)O)c1)c1ccc(Cl)s1, the “viability” value was 91.2%.
In the case of COC1=C(Br)C(=O)c2ncccc2C1=O, the “viability” value is reported as 95.4%.
With CC(C)c1ccc(NC(=O)COC(=O)CSc2nnc(N)s2)cc1 the “viability” value was 90.8%.
With CC(/C=C1\SC(=S)N(c2ccc(C(=O)O)cc2)C1=O)=C\c1ccccc1 the “viability” value was 92.8%.
For COc1ccc(OC)c2c(C)cc(N3CCCCCC3)nc12, the “viability” value was 81.7%.
In the case of CN(C)c1cc(N/N=C\c2ccccc2)nc(N(C)C)n1, the “viability” value is reported as 82.2%.
With O=C(O)CN1C(=O)/C(=C\c2cc(Br)ccc2OCc2ccccc2F)SC1=S the “viability” value was 93.8%.
With COc1cccc(CNC(=O)c2cccnc2Sc2ccc(C)cc2C)c1 the “viability” value was 95.1%.
In the case of O=C(CCN1C(=O)S/C(=C\c2ccccc2)C1=O)Nc1ccc(S(=O)(=O)Nc2nccs2)cc1, the “viability” value is reported as 101%.
For CCS(=O)(=O)c1nc(S(=O)(=O)c2ccc(Cl)cc2)c(NCCCN2CCCC2=O)s1, the “viability” value was 103%.
For [O-][n+]1c2ccccc2[n+]([O-])c2cc(O)ccc21, the “viability” value was 87.3%.
With CC(C)c1cccc(-c2ccc3c(c2)S(=O)(=O)c2cccc(C(=O)O)c2C3=O)c1 the “viability” value was 95.7%.
With COc1cc(/C=N/NC(=S)N/N=C/c2cc(OC)c(OC)c(OC)c2)cc(OC)c1OC the “viability” value was 101%.
With CN(C)c1ccc(N=Nc2ccc(S(=O)(=O)O)cc2)c2ccccc12 the “viability” value was 97.3%.
With CC(=O)NC(CC(=O)OCC(=O)Nc1cc(S(=O)(=O)N2CCCCC2)ccc1C)c1ccccc1 (configuration not stated) the “viability” value was 102%.
For C#CCOc1ccc(/C=C2/C(=O)ON=C2C)cc1Br, the “viability” value was 94.4%.
For Cc1cc(C)c(S(=O)(=O)ON2C(=O)c3ccccc3C2=O)cc1C, the “viability” value was 89.7%.
In the case of Cc1ccc(C)c(S(=O)(=O)/N=C2\C=C(NS(=O)(=O)c3ccccc3)C(=O)c3ccccc32)c1, the “viability” value is reported as 81.1%.
For O=C(OCCCN=C1NS(=O)(=O)c2ccccc21)c1ccc(F)cc1, the “viability” value was 99.1%.
For COc1cc(C2C(C#N)=C(N)OC3=C2C(=O)CC(C)(C)C3)cc([N+](=O)[O-])c1O (configuration not stated), the “viability” value was 96.9%.
For O=C(NN=Cc1cc(Br)c(O)c(Br)c1)c1ccccc1NS(=O)(=O)c1cccs1, the “viability” value was 94.5%.
In the case of CN(C)c1ccc(NC(=O)c2ccc(Cn3cc([N+](=O)[O-])cn3)cc2)cc1, the “viability” value is reported as 97.8%.
In the case of C/C(CCc1oc2c(Br)cc(Br)cc2c1-c1ccc(C)o1)=N\O, the “viability” value is reported as 85.2%.
In the case of CN(c1ccccc1)c1ccc(/C=C(/CCC(=O)O)c2nc3ccccc3s2)cc1[N+](=O)[O-], the “viability” value is reported as 85.7%.
With CCCC(=O)OCCNc1cc(SCc2ccco2)c2nonc2c1[N+](=O)[O-] the “viability” value was 83.5%.
For CC(=O)OCCCNc1cc(SCc2ccco2)c2nonc2c1[N+](=O)[O-], the “viability” value was 87%.
For CC(=O)OCCNc1cc(SCc2ccco2)c2nonc2c1[N+](=O)[O-], the “viability” value was 80.2%.
With COc1cc(/C=C2\C(=O)N(c3ccc(NC(C)=O)cc3)N=C2c2ccccc2)ccc1O the “viability” value was 101%.
With CCOc1ccc(N2C(=O)C(Cl)=C(Nc3ccccc3O)C2=O)cc1 the “viability” value was 89%.
With C=CCOc1c(Br)cc(/C=C2/C(=O)ON=C2C)cc1OC the “viability” value was 107%.
For Cc1cc(C2C(=O)CC(=O)CC2c2ccccc2)on1 (configuration not stated), the “viability” value was 97%.
In the case of COc1cc(/C=C2/C(=N)N3C(c4ccccc4)=CSC3=NC2=O)ccc1OCC(=O)O, the “viability” value is reported as 98.2%.
In the case of CCc1ccc(N=C2NC(=O)/C(=C/c3cc(Br)c(OCC(=O)O)c(OC)c3)S2)cc1, the “viability” value is reported as 99.5%.
In the case of O=C1/C(=C/c2cccs2)SC(=S)N1NS(=O)(=O)c1ccccc1, the “viability” value is reported as 91%.
For CCCOC(=O)c1c(-c2ccc(C)cc2C)csc1NC(=O)C1C2CCC(O2)C1C(=O)O (configuration not stated), the “viability” value was 103%.
In the case of COc1cccc(-c2[nH]nc3c2C(c2ccoc2)C(C#N)=C(N)O3)c1 (configuration not stated), the “viability” value is reported as 94.6%.
With O=S(=O)(O)c1cc2onnc2c2ccccc12 the “viability” value was 97.9%.
With CC1CC(=O)C(C(C2=C(O)CC(C)CC2=O)c2ccccc2)=C(O)C1 (configuration not stated) the “viability” value was 107%.
For Cc1[nH][nH]c(=O)c1C(c1ccc(-c2cccc(Cl)c2)o1)c1c(C)[nH][nH]c1=O, the “viability” value was 89.6%.
For Cc1[nH][nH]c(=O)c1C(c1ccc(-c2ccc(Cl)c(C(=O)O)c2)o1)c1c(C)[nH][nH]c1=O, the “viability” value was 96.7%.
With Cc1[nH]n(-c2ncc(-c3ccccc3)s2)c(=O)c1C(c1ccc(Br)cc1)C(C#N)C#N (configuration not stated) the “viability” value was 98.2%.
In the case of O=C(O)c1cc([N+](=O)[O-])c(Nc2cccc3ccccc23)c([N+](=O)[O-])c1, the “viability” value is reported as 99.5%.
For O=C1Nc2ccc(F)cc2C12Nc1ccccc1-c1nnc(SCc3ccccc3Cl)nc1O2 (configuration not stated), the “viability” value was 98.5%.
In the case of CCc1ccc([C@@H]2CC=C(C(=O)O)[C@H](c3ccc(Cl)cc3)N2S(=O)(=O)c2ccc(C)cc2)cc1, the “viability” value is reported as 80.9%.
With O=C(O)[C@H](Cc1ccccc1)N1C(=O)c2c(Cl)c(Cl)c(Cl)c(Cl)c2C1=O the “viability” value was 105%.
In the case of Cc1cc(C)c2nc(N3C(=O)C(O)=C(C(=O)c4ccco4)C3c3cccc(O)c3)sc2c1 (configuration not stated), the “viability” value is reported as 104%.
In the case of COc1ccc(CNC(=O)CCCC2=NS(=O)(=O)c3ccccc3N2)cc1, the “viability” value is reported as 94.9%.
For Cc1[nH]n(-c2ccccc2)c(=O)c1C(c1ccccc1[N+](=O)[O-])C(C#N)C#N (configuration not stated), the “viability” value was 93.8%.
For O=C1CCC/C1=C/Nc1ccc2c(c1)OCO2, the “viability” value was 108%.
For N#Cc1c2c(c(-c3ccco3)[nH]c1=O)CCCC2, the “viability” value was 95.5%.
For Cn1c(=O)c([N+](=O)[O-])c(Oc2ccccc2)c2ccccc21, the “viability” value was 98.3%.
In the case of O=Nc1c(O)ccc2cc(S(=O)(=O)O)ccc12, the “viability” value is reported as 102%.
In the case of COC(=O)c1cc(C(=O)OC)cc(N2C(=O)CC(NNC(=O)c3ccccc3Cl)C2=O)c1 (configuration not stated), the “viability” value is reported as 101%.
In the case of O=C(O)/C=C/C(=O)Nc1ccc(C2(c3ccc(NC(=O)/C=C/C(=O)O)cc3)c3ccccc3-c3ccccc32)cc1, the “viability” value is reported as 92.5%.
In the case of CCCn1nc(NS(=O)(=O)c2cccc3nonc23)c2cc3cccc(C)c3nc21, the “viability” value is reported as 94.3%.
With Cc1ccc(/C=C2\SC(=S)N(NS(=O)(=O)c3ccc(C)cc3)C2=O)cc1 the “viability” value was 96.1%.
With Cc1ccc(-c2nnc(Nc3ccc(CC(N)=O)cc3)c3ccccc23)cc1S(N)(=O)=O the “viability” value was 99.3%.
With Cc1nc(Nc2ccc(C(=O)O)cc2)nc(Nc2ccc(C(=O)O)cc2)c1[N+](=O)[O-] the “viability” value was 97.8%.
With CC1=CC(=O)C(Sc2ccc(C)cc2)=CC1=O the “viability” value was 102%.
For O=C(CCN1C(=O)/C(=C/c2ccc3c(c2)OCO3)SC1=S)Nc1cccc(C(=O)O)c1, the “viability” value was 102%.
For COc1ccc2nc(N3CCC(O)CC3)c(C#N)cc2c1, the “viability” value was 92.7%.
For CCOC(=O)c1c(=O)n(O)c2ccc(C)cc2[n+]1[O-], the “viability” value was 92.2%.
With COc1ccc(/C=C2\C(=O)ON=C2c2ccccc2)cc1OC the “viability” value was 95.4%.
With Cc1ccc(-c2ccc(/C=C3\C(=O)ON=C3c3ccccc3)o2)c([N+](=O)[O-])c1 the “viability” value was 95% [at 20 µM].
With COc1cccc(/C=C2/C(=O)NN(c3ccc(C)c(C)c3)C2=O)c1 the “viability” value was 102%.
In the case of CCOc1cc(/C=N/N=C2/NC(=O)C(CC(=O)O)S2)ccc1OCc1ccc(Cl)cc1 (configuration not stated), the “viability” value is reported as 88.4%.
In the case of Cn1cc([N+](=O)[O-])c(C(=O)N(Cc2ccccc2)Cc2ccccc2)n1, the “viability” value is reported as 97.6%.
In the case of CNc1ccc(Br)cc(C(=O)/C=C/c2cccc(OC)c2OC)c1=O, the “viability” value is reported as 102%.
With COc1ccc(Br)cc1/C=C/C(=O)NC(=S)Nc1ccc(Cl)c(C(=O)O)c1 the “viability” value was 104%.
With CC1(C)CC(=O)C(C(C2=C(O)CC(C)(C)CC2=O)c2ccc(O)c([N+](=O)[O-])c2)=C(O)C1 the “viability” value was 108%.
With O=C(O)/C(=C\c1c(C(=O)O)[nH]c2cc(Cl)cc(Cl)c12)c1ccccc1 the “viability” value was 102%.
For Oc1c(Br)cc(/C=N/n2c(-c3ccccc3)n[nH]c2=S)cc1Br, the “viability” value was 95% [at 20 µM].
In the case of CCOCCCNC(=O)CC1Oc2ccc(C)cc2NC1=O (configuration not stated), the “viability” value is reported as 117%.
For Cc1ccc(CC(CC(=O)Nc2cccc(C(F)(F)F)c2)C(=O)O)cc1 (configuration not stated), the “viability” value was 91.2%.
In the case of O=C1CCCC/C1=C/Nc1ccc2c(c1)OCO2, the “viability” value is reported as 95.4%.
For CC(=O)Oc1ccc(/C=C2/C(=O)N(c3ccccc3)N=C2C)cc1, the “viability” value was 98.7%.
With COC(=O)CC1=NN(c2ccccc2)C(=O)/C1=C\c1ccc(OC)cc1 the “viability” value was 99.1%.
With Cc1ccc(C2C(C#N)=C(N)Oc3nc(-c4ccccc4)[nH]c32)o1 (configuration not stated) the “viability” value was 95.8%.
For O=C1C(Cl)=C(NCCc2ccccc2)C(=O)c2ccccc21, the “viability” value was 99.4%.
In the case of COc1cccc(/C=C2\SC(=S)N(C(C(=O)O)c3ccccc3)C2=O)c1OC (configuration not stated), the “viability” value is reported as 97.6%.
With COc1cc2c3c(c1)-c1c(sn(-c4cc(OC)ccc4OC)c1=S)C(C)(C)N3C(=O)C2=O the “viability” value was 94.1%.
For C#CCOc1c(Br)cc(/C=C2/C(=O)ON=C2C)cc1OCC, the “viability” value was 97.5%.
